GALC G270D up = raises human GALC G270D mutant activity in cells; P54803; 145M-Twi-hGALC-G270D cells (Twitcher mouse brain line with human GALC G270D), HMU-beta-Gal fluorescence, 48 h; Potency, µM (top dose mostly 57.5 µM), actives largely listed as activators; 0.1% of 45,000 active; AID 1159614; note: potency is the fitted concentration of half-maximal effect; 0% is about no effect; nearly all actives have a fitted effect of over 65% in size
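Live 145M-Twi cells (Twitcher mouse brain-derived, GALC-null) stably expressing human GALC-G270D, with a wild-type GALC line, were compound-treated. Residual GALC activity was then read as fluorescence from 0.1 mM final HMU-β-gal at pH 5.2; higher signal means activation.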
TSG101-PTAP inh = TSG101-PTAP interaction inhibition, HIV-1 budding. 44,000 tested, under 10 active. Potency, µM (titrated, usually from 115 µM), most hits filed as inhibitors. AID 1347069. Fluorescence polarization, FITC-PTAP peptide/Tsg101, 20 min. Q99816; note: potency is the fitted concentration of half-maximal effect; 0% is about no effect
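FITC-labeled PTAP peptide (50 nM final) binding to Tsg101 binding domain (10 uM final) read by fluorescence polarization after 20 min at r.t. in HEPES pH 7.5 buffer. Actives by CRC class, <25 µM.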
GPR32 ag = GPR32 (DRV1) agonism, beta-arrestin recruitment. O75388. CHO-K1 GPR32 beta-arrestin PathHunter luminescence, 90 min; zero percent set by DMSO-only wells. activation, % at 76.9 µM. 2.5% of 48,000 active;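 active = activation of at least 60% and not above a set upper limit, about 1 call in 100 departs from these limits; inconclusive = activation of 40% to 60%, or above that upper limit; inactive = activation under 40%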; note: 0% is about no effect
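Luminescent readout of beta-Gal complementation quantifies ligand-induced beta-arrestin association with GPR32 in CHO-K1 cells; 90 min compound incubation at 37 °C, detection 1 h at room temperature.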
FH mod = Identification of activators of human fumarate hydratase by quantitative high-throughput screening | Fumarate hydratase, mitochondrial (Homo sapiens), P07954 | FH coupled MDH/diaphorase resazurin fluorescence, 15 min | Potency, µM (titrated, usually from 79.9 µM), for inactives: at the top dose activity change, negative = inhibition, hits mostly inhibitors | 0.22% of 54,000 active; note: potency is the fitted concentration of half-maximal effect; % is set by controls: 0 for no effect and ±100 for the full control effect; the screen sought activators but most active calls are inhibition curves; nearly all actives have a fitted effect of over 45% in size
Target sequence (P07954 whole entry, looked up): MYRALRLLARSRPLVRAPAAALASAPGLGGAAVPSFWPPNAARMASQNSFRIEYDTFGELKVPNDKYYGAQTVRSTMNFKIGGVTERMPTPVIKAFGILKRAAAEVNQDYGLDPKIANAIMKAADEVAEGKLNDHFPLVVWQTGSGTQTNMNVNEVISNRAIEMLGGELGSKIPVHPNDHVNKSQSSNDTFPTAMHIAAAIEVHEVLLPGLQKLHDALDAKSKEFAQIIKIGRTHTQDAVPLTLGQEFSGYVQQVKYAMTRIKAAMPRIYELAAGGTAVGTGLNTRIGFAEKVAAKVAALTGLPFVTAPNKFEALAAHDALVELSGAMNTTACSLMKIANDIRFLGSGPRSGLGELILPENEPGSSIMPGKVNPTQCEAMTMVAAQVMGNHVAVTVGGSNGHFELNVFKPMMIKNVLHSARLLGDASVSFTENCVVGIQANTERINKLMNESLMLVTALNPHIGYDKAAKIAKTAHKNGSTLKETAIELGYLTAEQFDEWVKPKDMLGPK
GALK inhibitor = inhibitors of human galactokinase (GALK); 44,000 tested, under 10 active; recombinant GALK, Kinase-Glo ATP luminescence, 1 h; Potency, µM (top dose mostly 57.5 µM), without a hit: top-dose activity, negative = inhibition, usual class: inhibitors;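 note: plate controls were full GALK reaction for no effect and reaction lacking GALK for full effect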
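Reactions with and without enzyme served as controls. GALK at 5 nM phosphorylates 100 uM galactose using 35 uM ATP (HEPES pH 8.0, Mg2+) for 1 h at RT, with luminescence read 10 min after adding Kinase-Glo Plus.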
B2AR arrestin ag = ADRB2 beta-arrestin recruitment. P07550. HTLA Tango cells, beta-arrestin recruitment, luciferase luminescence, 18 h. Potency, µM (highest dose often 46.1 µM), hits mostly activators. 44,000 tested, under 10 active. AID 1347077;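 note: potency is the fitted concentration of half-maximal effect; 0% = DMSO and full agonism = EC100 isoproterenol or metaproterenol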
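Tango cells (recombinant beta2-AR, beta-arrestin, tTA-driven luciferase), 1500/well in DMEM 1% FBS, treated 18 h at 37 °C with compounds up to 46 µM; luciferin mix added, luminescence read after 15 min; %activity curves fitted and curve-classed.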
Active calls of the source: *; i = inactive; ? = inconclusive; / = no result given; ! = a repeat was not active; [ ] = another dose, or the depositor's remark. Compounds with a hit are over-represented: about 2.6% of the library has one in this group of screens. Unless noted, calls come from the whole dose curve; as a rule, active = well fitted curve in the direction sought with a large enough effect; inconclusive = small, poorly fitted or top-dose-only effect, or another doubt; inactive = no such curve, though single readings can be large; an effect the other way counts as inactive or inconclusive.

SMILES	GALC G270D up	TSG101-PTAP inh	GPR32 ag	FH mod	GALK inhibitor	B2AR arrestin ag
Cc1ccc(C(=O)Nc2cc3cc(Cl)ccc3oc2=O)cc1	i	i	61.8*	6.8%	0.0%	i
CN(Cc1ccco1)S(=O)(=O)c1nnc(NC(=O)c2cccc(Cl)c2)s1	i	i	?	-21.3%	-2.0%	i
CN[C@@H]1C[C@H]2O[C@@](C)([C@@H]1OC)n1c3ccccc3c3c4c(c5c6ccccc6n2c5c31)C(=O)N[C@H]4O	/	/	/	-4.8%[13.5 µM]	/	/
Cc1cccc(NC(=O)c2cc3c(=O)n4cccc(C)c4nc3s2)c1C	i	i	-8.8	6.7%	-0.4%	i
CC(C)N(CCCNC(=O)Nc1ccc(C(C)(C)C)cc1)C[C@H]1O[C@@H](n2cc(Br)c3c(N)ncnc32)[C@H](O)[C@@H]1O	/	/	/	2.5%	/	/
O=C(CN1C(=O)CCSc2ccccc21)Nc1ccc(C(F)(F)F)cc1	i	i	63.1*	1.1%	1.3%	i
CCn1c(=O)c(-c2ccc(Cl)cc2Cl)cc2cnc(Nc3ccc(N4CCNCC4)c(F)c3)nc21	/	/	/	-2.9%	/	/
CC(C)c1ccc(C2=CC(c3cccc(Cl)c3)n3ncnc3N2)cc1 (centres undefined)	i	i	73.7*	-5.3%	0.9%	i
O=C(Nc1ccccc1)c1ccc(Nc2nnc(-c3ccc(O)cc3)c3ccccc23)cc1	/	/	/	-4.6%	/	/
Cc1n[nH]c(C)c1S(=O)(=O)N1CCCC(C(=O)Nc2ccc(Cl)cc2)C1 (centres undefined)	i	i	107.4*	-6.2%	-0.3%	i
Cc1ccc2[nH]c(CSc3nnc(NC(=O)COc4ccccc4)s3)cc(=O)c2c1	i	i	75.8*	-33.3%	-2.0%	i
Cc1c(Cl)ccc2sc(N3CCN(C(=O)C4CC4)CC3)nc12	i	i	76.5*	-13.5%	-1.3%	i
O=C(NCCc1csc2nc(-c3cccc(F)c3)nn12)c1ccc(Br)o1	i	i	97.1*	-3.1%	-0.4%	i
CCCCCCCC/C=C\CCCCCCCC(=O)NCc1ccc(O)c(OC)c1	i	/	75.1*!	?	/	/
CCCCC1C(=O)N(c2ccccc2)N(c2ccc(O)cc2)C1=O (centres undefined)	i	/	108.6*	?	/	/
CC1=C(C(=O)OC2CCCC2)C(c2cccc(Cl)c2Cl)CC(=O)N1 (centres undefined)	i	i	83.1*	-13.8%	-6.1%	i
COc1cc(F)c(F)c(Nc2ccc(I)cc2F)c1NS(=O)(=O)C1(CC(O)CO)CC1 (centres undefined)	/	/	/	-23.7%	/	/
CN(c1ccccc1)S(=O)(=O)c1nnc(NC(=O)c2ccccc2)s1	i	i	7.7	-11.0%	2.6%	i
O=c1ccc2ccc(OCCCCN3CCN(c4cccc5sccc45)CC3)cc2[nH]1	/	/	/	5.4%	/	/
CCCCCCCC/C=C\CCCCCCCC(=O)NCCc1ccc(O)c(O)c1	/	/	-7.6	?	/	/
O=c1[nH]c(=S)[nH]c(-c2ccccc2)c1Cc1c(O)ccc2ccccc12	/	/	/	20µM*	/	/
CCN(CC)c1cc(C)c2cc(NC(=O)c3cccc(OC)c3OC)ccc2n1	i	i	94.8*	-35.7%	6.9%	i
CCn1c(=O)cc(SCC(=O)NCCc2ccc(Cl)cc2)c2ccccc21	i	i	?	-15.0%	0.0%	i
CCn1c(=O)cc(SCC(=O)NCCc2cccc(C)c2)c2ccccc21	i	i	96.7*	-15.0%	-2.4%	i
